Source: PubChem BioAssay (NCI)
About 83,000 compounds went through this panel and 20% of them were active in at least one assay; those are over-represented in the sample as a whole.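 Growth was measured after 48 h exposure to one concentration of compound in 96-well plates. Values under 10 count as active.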 Unmarked numbers belong to inactive results. The source made the active and inactive calls.

Legend:
Test in all cases: NCI-60 one-dose screen, 48 h (100 = growth as untreated, 0 = no growth, -100 = all killed)
Conditions in all cases: 10 µM unless noted
NCI-H23 lung = system: NCI-H23 lung
NCI-H226 lung = system: NCI-H226 lung
NCI-H322M lung = system: NCI-H322M lung
HOP-62 NSCLC = system: HOP-62 NSCLC
NCI-H460 lung = system: NCI-H460 lung
HOP-92 NSCLC = system: HOP-92 NSCLC
NCI-H522 lung = system: NCI-H522 lung
A549/ATCC NSCLC = system: A549/ATCC NSCLC
786-0 renal = system: 786-0 renal
COLO 205 colon = system: COLO 205 colon
DU-145 prostate = system: DU-145 prostate
K-562 leukemia = system: K-562 leukemia
MALME-3M melanoma = system: MALME-3M melanoma
MDA-MB-231 breast = system: MDA-MB-231 breast
RXF 393 renal = system: RXF 393 renal
SF-268 CNS = system: SF-268 CNS
SF-295 CNS = system: SF-295 CNS
SF-539 CNS = system: SF-539 CNS
UACC-257 melanoma = system: UACC-257 melanoma
M14 melanoma = system: M14 melanoma

Structure (SMILES)	growth (NCI-H23 lung)	growth (NCI-H226 lung)	growth (NCI-H322M lung)	growth (HOP-62 NSCLC)	growth (NCI-H460 lung)	growth (HOP-92 NSCLC)	growth (NCI-H522 lung)	growth (A549/ATCC NSCLC)	growth (786-0 renal)	growth (COLO 205 colon)	growth (DU-145 prostate)	growth (K-562 leukemia)	growth (MALME-3M melanoma)	growth (MDA-MB-231 breast)	growth (RXF 393 renal)	growth (SF-268 CNS)	growth (SF-295 CNS)	growth (SF-539 CNS)	growth (UACC-257 melanoma)	growth (M14 melanoma)
CCCS(=O)(=O)Nc1ccc(F)c(C(=O)c2c[nH]c3ncc(-c4ccc(Cl)cc4)cc23)c1F	56%	57.2%	27.8%	34.8%	17.3%	28%	28.9%	25.6%	19%	-4.91% (active)	49.3%	21.9%	11.2%	34.4%	-11.6% (active)	41.4%	7.92% (active)	23.7%	-6.6% (active)	3.85% (active)
C[C@@H](Oc1cc(-n2cnc3ccc(CN4CCN(C)CC4)cc32)sc1C(N)=O)c1ccccc1C(F)(F)F	32.9%	69.3%	63.8%	4.73% (active)	8.47% (active)	21.7%	-13.5% (active)	0.209% (active)	6.39% (active)	-17.1% (active)	2.67% (active)	6.08% (active)	21%	27.2%	16.5%	31.6%	32.7%	-22.1% (active)	-25.5% (active)	15.7%
Cc1cc2c(F)c(Oc3ncnn4cc(OC[C@@H](C)OC(=O)[C@H](C)N)c(C)c34)ccc2[nH]1	27.6%	50.2%	41.1%	34.8%	38.7%	39.2%	58.1%	35.8%	72.3%	-6.99% (active)	66.5%	41.5%	11.4%	39.8%	43.8%	74.7%	77.6%	73.5%	-15.9% (active)	16.3%
C=CC(=O)Nc1cccc(Nc2nc(Nc3ccc(N4CCN(C(C)=O)CC4)cc3OC)ncc2C(F)(F)F)c1	26.7%	26.8%	-28.9% (active)	27.6%	9.55% (active)	-18.1% (active)	-12% (active)	5.15% (active)	8.43% (active)	-37.4% (active)	16.7%	18.7%	22.2%	21.7%	-11.2% (active)	24.1%	39.5%	18.6%	24.5%	16.9%
CNC(=O)c1cc(Oc2cccc3nc(Nc4ccc(Oc5ccccc5)cc4)ccc23)ccn1	78%	66%	99.9%	92%	61.9%	71.2%	62.7%	58.3%	72.5%	46%	83.4%	41%	78.2%	71.6%	91.3%	75.4%	60.2%	90.8%	77.2%	68.6%
O=C(CNc1nnc(-c2ccc(Cl)cc2)o1)Nc1ccc(-c2nc3ccccc3s2)cc1	88.7%	82.9%	95.1%	107%	99.7%	87.9%	77.1%	95.8%	101%	104%	98.5%	85.6%	88.7%	98.8%	100%	77.3%	102%	97%	103%	102%
COc1ccc(Cl)c(Nc2nc3ccccc3nc2NS(=O)(=O)c2cccc(NC(=O)C(C)(C)N)c2)c1	64.5%	71.4%	35.1%	39.4%	38%	-1.2% (active)	49%	32.4%	16.7%	21.8%	62.4%	63.3%	69.5%	68.3%	-10.2% (active)	49.8%	12.2%	13.7%	56.9%	51.7%
Cc1cccc(Cl)c1NC(=O)c1cnc(Nc2cc(N3CCOCC3)cc(N3CCOCC3)c2)s1	73.8%	68.6%	-10.4% (active)	4.81% (active)	51.2%	-42.1% (active)	-9.13% (active)	10.7%	17.1%	-4.18% (active)	3.54% (active)	5.18% (active)	61.3%	20.5%	-30% (active)	34%	34%	6.88% (active)	64.3%	35.9%
CN(C)C[C@@H]1CCn2cc(c3ccccc32)C2=C(C(=O)NC2=O)c2cn(c3ccccc23)CCO1	-15.7% (active)	-12.5% (active)	32.2%	-67.9% (active)	-70.6% (active)	46.1%	-23.1% (active)	-12.4% (active)	-69.9% (active)	-53.8% (active)	13.2%	-58.7% (active)	-70.5% (active)	-35.8% (active)	-72.9% (active)	36.6%	21%	-93.2% (active)	-20.1% (active)	3.4% (active)
CCCCCc1ccc(C)cc1OC(=O)CCl	113%	104%	97.3%	109%	104%	73.6%	103%	108%	110%	107%	109%	98.8%	90.9%	110%	103%	105%	102%	112%	107%	111%
Cc1nc(-c2cn3c(n2)-c2ccc(-c4cnn(C(C)(C)C(N)=O)c4)cc2OCC3)n(C(C)C)n1	54.5%	32.7%	2.09% (active)	31.2%	18.7%	0.115% (active)	36.1%	8.09% (active)	7.76% (active)	13.5%	28.7%	51%	11.1%	31.8%	-28.1% (active)	33.1%	3.66% (active)	-19.5% (active)	20.2%	40.5%
O=S1(=O)OC(c2cc(Cl)c(O)c(Br)c2)(c2cc(Cl)c(O)c(Br)c2)c2ccccc21	103%	104%	112%	99%	105%	68.5%	70.8%	94.1%	106%	115%	114%	109%	115%	94.8%	109%	106%	127%	94.6%	95.4%	99.4%
CNC(=O)c1c(C)oc2cc(Oc3ncnc4cc(OC)c(OC)cc34)ccc12	93.8%	59.4%	93.9%	82.9%	106%	81.1%	89.5%	81.1%	102%	108%	101%	88.4%	104%	101%	66.4%	70.7%	96%	41.6%	86.6%	98.2%
Cc1cn(-c2cc(NC(=O)c3ccc(C)c(Nc4nccc(-c5cnccn5)n4)c3)cc(C(F)(F)F)c2)cn1	73%	86.9%	95.3%	55.9%	61.7%	89%	43.1%	62.5%	97.7%	25.3%	82.2%	4.39% (active)	16.6%	55.4%	129%	65.1%	93.9%	98.2%	38.4%	18.7%
CCc1cc2c(cc1N1CCC(N3CCOCC3)CC1)C(C)(C)c1[nH]c3cc(C#N)ccc3c1C2=O	14.5%	-35% (active)	-12.5% (active)	-61.7% (active)	1.34% (active)	-10.9% (active)	-38.5% (active)	7.92% (active)	-45.7% (active)	-42.5% (active)	10.1%	2.08% (active)	-27.4% (active)	-7.59% (active)	-1.05% (active)	-2.19% (active)	-3.18% (active)	-71.8% (active)	-20% (active)	-26.1% (active)
